Experimental findings from PubChem BioAssay are described below.

Structures are written as SMILES. Calls of active or inactive are those of the source.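 The calls were made as follows, unless noted: active = NADPH fluorescence slope more negative than the mean of all samples by about 3 SD, 99.7% confidence; inactive = the rest.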

Experiment [1] is described as follows: inhibitors of TNFa-induced NFkB p65 translocation, primary screen, imaging, HUVEC, MLSMR starter and 10KST1 sets (AID 438;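 active = inhibition above 20% together with a positive visual image hit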;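 also: compound added about 3h40 before a 20 min TNFalpha stimulation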;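 as to inhibition: signal is the nuclear over cytoplasmic p65 intensity ratio per well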). The note with it: HUVEC TNFa-induced p65 nuclear translocation; cell count: measured here: nuclei count (cytotoxicity indicator), at 2.08 µM; inhibition: at 2 µM, stronger effect = higher value, 0% TNFa-plus-vehicle, 100% no-TNFa wells.
The nature of experiment [2]: inhibitors of mutant huntingtin aggregation, primary screen, imaging, exon1htt(103Q)mCFP cells, high-content imaging (AID 483;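 active = visual image review flags a hit and inhibition of aggregation exceeds 20%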;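 also: compound exposure lasted 3 days before fixation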;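 as to nuclei count: percent of the per-plate median nuclei count of sample wells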). To be noted: exon1htt(103Q)mCFP cell line, aggregate imaging, at 2 µM; inhibition of aggregation: stronger effect = higher value; nuclei count: measured here: cell count, toxicity.
A short description of experiment [3]: inhibitors of E-selectin induction by TNFa, primary screen, imaging, HUVEC, immunofluorescence, MLSMR starter and 10KST1 sets (AID 487;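 active = visually confirmed hit in the image check and inhibition above 20%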;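 as to inhibition: signal is fraction of cell area covered by stained E-selectin grains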;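 as to nuclei count: 100% = median nuclei count of all wells on the same plate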). The note with it: HUVEC TNFalpha-induced E-selectin immunofluorescence imaging, at 2 µM; inhibition: stronger effect = higher value; nuclei count: measured here: cell number, toxicity.
Experiment [4] deals with Voltage-gated potassium channel subunit beta-2 (Rattus norvegicus) (UniProt P62483). Put plainly: KvBeta enzyme negative modulators, primary screen, biochemical, NADPH fluorescence (AID 622;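 active = fluorescence slope higher than the sample average by over 3 SD, cut at about -0.22 in these data, passing the limit was not always enough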;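 also: slope of raw intensity against log time taken from 70 to 1610 s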). To be noted: recombinant KvBeta, 4-cyanobenzaldehyde reduction, at 10 µM, stronger effect = higher value.
The target is the same in experiment [5]. Nature of the experiment: KvBeta positive modulators, primary screen, biochemical, NADPH fluorescence (AID 623).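 Also: fluorescence intensity change per second fitted from 20 to 320 s.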 To be noted: Recombinant KvBeta, NADPH fluorescence decrease slope, 10 min; at 10 µM; stronger effect = lower value.
The target of experiment [6] is Alpha-2C adrenergic receptor (Homo sapiens) (UniProt P18825). Nature of the experiment: modulators of alpha2C/GIRK thallium flux, primary screen, cell-based, HEK293 alpha2C/GIRK1/2 (AID 624;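 active = fluorescence slope after compound addition differing from the mean of all screened samples at 99.7% confidence, in either direction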;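 also: slope of fluorescence ratio to pre-addition baseline per second over 15 to 24 s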). To be noted: thallium flux BTC fluorescence, at 10 µM, actives lie on both sides.
Experiment [7] can be described thus: inhibitors of Sendai virus-induced IRF3 signaling, primary screen, TLR/RLR signaling modifier project, cell-based, Sendai virus stimulus, luciferase, 10K MLSCN set (AID 602276;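 active = inhibition at or above 50% at 10 µM; inactive = inhibition below 50%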;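 also: firefly luciferase from ISG56 promoter only with Renilla not read in this screen; 0% = Sendai virus plus DMSO and 100% = medium plus DMSO without virus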). To be noted: HEK293 RL24 IRF3 luciferase reporter, at 10 µM, stronger effect = higher value.
Experiment [8] can be described thus: inhibitors of poly I:C-induced TLR3 signaling, primary screen, cell-based, poly I:C stimulus, luciferase, 10K MLSCN set (AID 602277;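 active = inhibition of the reporter signal at or above 50%; inactive = inhibition below 50%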). The note with it: HEK293-TLR3 RL24 IRF3 luciferase reporter, at 10 µM, stronger effect = higher value. For orientation: Reporter assays use an easily measured gene product as a stand-in for the process of interest.

Alpha-2C adrenergic receptor (Homo sapiens), sequence (P18825 whole entry, looked up): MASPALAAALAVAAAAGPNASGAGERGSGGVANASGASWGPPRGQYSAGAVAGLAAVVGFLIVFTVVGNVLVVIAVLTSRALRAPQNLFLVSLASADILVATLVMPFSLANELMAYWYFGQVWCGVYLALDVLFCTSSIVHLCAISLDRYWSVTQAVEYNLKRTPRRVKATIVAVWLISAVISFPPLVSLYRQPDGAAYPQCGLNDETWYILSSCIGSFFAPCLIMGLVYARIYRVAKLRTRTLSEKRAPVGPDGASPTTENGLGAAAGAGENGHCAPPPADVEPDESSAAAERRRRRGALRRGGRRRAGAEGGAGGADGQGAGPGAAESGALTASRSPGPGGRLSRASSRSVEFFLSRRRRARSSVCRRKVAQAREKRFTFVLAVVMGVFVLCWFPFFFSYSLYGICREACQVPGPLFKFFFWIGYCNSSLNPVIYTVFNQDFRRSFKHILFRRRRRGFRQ
Voltage-gated potassium channel subunit beta-2 (Rattus norvegicus), sequence (P62483 whole entry, looked up): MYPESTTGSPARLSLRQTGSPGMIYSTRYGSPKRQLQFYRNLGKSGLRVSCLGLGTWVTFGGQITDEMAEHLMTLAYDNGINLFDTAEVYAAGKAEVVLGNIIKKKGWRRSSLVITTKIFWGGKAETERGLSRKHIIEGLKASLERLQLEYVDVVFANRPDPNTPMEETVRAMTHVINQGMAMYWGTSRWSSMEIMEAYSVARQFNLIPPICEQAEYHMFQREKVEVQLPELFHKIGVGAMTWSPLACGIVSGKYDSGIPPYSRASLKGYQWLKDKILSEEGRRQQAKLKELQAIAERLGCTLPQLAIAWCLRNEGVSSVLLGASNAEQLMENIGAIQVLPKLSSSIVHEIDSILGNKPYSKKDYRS

In general, inhibition refers to the drop in the measured response relative to a control, in per cent. On to `CCC(C)C(=O)Nc1nc2c(s1)C(=O)CC(C)(C)C2` (centres undefined), for which the cell count in experiment [1] stood at 612. Further, the inhibition is 6.9% (inactive) in experiment [1], -8.8% (inactive) in experiment [3], -7.18% (inactive) in experiment [7] and -6.11% (inactive) in experiment [8]. Besides, the inhibition of aggregation in experiment [2] was -4.2% (inactive). Also, the nuclei count in experiment [2] was 102%; in experiment [3] it was 115%. In addition, in experiment [4], the fluorescence slope was -0.553 (inactive). The NADPH fluorescence slope in experiment [5] is -2.6e-05 (inactive). Moreover, the slope in experiment [6] is 0.00723 (inactive).

For the compound `Cc1ccc2c(c1C)NC(=O)C2(O)CC(=O)c1ccc2c(c1)OCO2` (centres undefined), in experiment [1], the cell count was determined as 788. In addition, the inhibition in experiment [1] was 0.6% (inactive); in experiment [3] it was -44% (inactive); in experiment [7], 11.2% (inactive); in experiment [8], 25.3% (inactive). The inhibition of aggregation in experiment [2] was 34.5% (inactive). In addition, the nuclei count in experiment [2] was 96.2%; in experiment [3], 110%. In addition, in experiment [4], the fluorescence slope was -0.472 (inactive). Moreover, in experiment [5], the NADPH fluorescence slope was -5.3e-05 (inactive). The slope in experiment [6] is 0.00591 (inactive).

Take `CCCCC(CC)CNC(=O)C1CCCN(S(=O)(=O)c2cnc[nH]2)C1` (centres undefined): the cell count in experiment [1] was 565. The inhibition in experiment [1] was 8.7% (inactive); in experiment [3], 0.3% (inactive); in experiment [7], 10.8% (inactive); in experiment [8], 15.8% (inactive). Besides, the inhibition of aggregation in experiment [2] was 2.1% (inactive). The nuclei count in experiment [2] turned out to be 75.2%; in experiment [3], 104%. Besides, in experiment [4], the fluorescence slope is -0.491 (inactive). In addition, in experiment [5], the NADPH fluorescence slope was -1.6e-05 (inactive). In experiment [6], the slope was 0.00613 (inactive).

For `CCN(C(=O)c1cc(Cl)ccc1OC)C1CCCCC1`, the cell count in experiment [1] was 303. Besides, the inhibition was 4.5% (inactive) in experiment [1], 15.2% (inactive) in experiment [3], 13.8% (inactive) in experiment [7] and 42% (inactive) in experiment [8]. Moreover, the inhibition of aggregation in experiment [2] is 8.5% (inactive). Further, the nuclei count is 109% in experiment [2] and 113% in experiment [3]. Besides, the fluorescence slope in experiment [4] is -0.429 (inactive). Besides, in experiment [5], the NADPH fluorescence slope was -6.2e-05 (inactive). Also, in experiment [6], the slope was 0.00399 (inactive).

For the compound `S=C(c1ccc(-c2cc(Cl)ccc2Cl)o1)N1CCOCC1`, in experiment [1], the cell count worked out at 365. The inhibition in experiment [1] is -10.4% (inactive); in experiment [3], -53.8% (inactive); in experiment [7] it was 21.6% (inactive); in experiment [8] it was 8.92% (inactive). For the same compound, the inhibition of aggregation in experiment [2] is -14% (inactive). Besides, the nuclei count was determined as 111% in experiment [2] and 113% in experiment [3]. Besides, the fluorescence slope in experiment [4] is -0.523 (inactive). Besides, the NADPH fluorescence slope in experiment [5] was -6e-06 (inactive). For the same compound, the slope in experiment [6] was 0.00341 (inactive).

On to `CCn1c(=O)cc(OCC(=O)Nc2nc(C)cs2)c2ccccc21`, for which, in experiment [1], the cell count came out at 809. Moreover, the inhibition in experiment [1] is -1.7% (inactive); in experiment [3], -54.6% (inactive); in experiment [7], 7.74% (inactive); in experiment [8] it was 32.8% (inactive). The inhibition of aggregation in experiment [2] was -24.7% (inactive). Besides, the values for the nuclei count in experiment [2] and in experiment [3] were 90.4% and 125%, respectively. Also, in experiment [4], the fluorescence slope was -0.525 (inactive). In addition, in experiment [5], the NADPH fluorescence slope was -3.4e-05 (inactive). Moreover, the slope in experiment [6] was 0.00615 (inactive).

In the case of `Cc1nnc2c3ccccc3c(-c3ccccc3)nn12`, the cell count in experiment [1] is 481. Besides, the inhibition in experiment [1] was -4.4% (inactive); in experiment [3], -3.3% (inactive); in experiment [7], 68% (active); in experiment [8], 61.1% (active). Besides, the inhibition of aggregation in experiment [2] is -5.8% (inactive). For the same compound, the nuclei count in experiment [2] came out at 92.4%; in experiment [3], 108%. Further, the fluorescence slope in experiment [4] is -0.301 (inactive). Besides, in experiment [5], the NADPH fluorescence slope is -4.7e-05 (inactive). Besides, the slope in experiment [6] was 0.00584 (inactive).

For the compound `O=C(NCN1CCCCC1)c1cnccn1`, the cell count in experiment [1] was found to be 604. Further, the inhibition in experiment [1] was -9.2% (inactive); in experiment [3] it was -101% (inactive); in experiment [7], 13.6% (inactive); in experiment [8], 29% (inactive). For the same compound, in experiment [2], the inhibition of aggregation was -3.4% (inactive). In addition, the nuclei count in experiment [2] was determined as 102%; in experiment [3] it was 115%. The fluorescence slope in experiment [4] is -0.425 (inactive). Moreover, the NADPH fluorescence slope in experiment [5] is -8.7e-05 (inactive). Besides, the slope in experiment [6] is 0.00561 (inactive).

In the case of `Cn1c(C(=O)OCC(=O)NCC2CCCO2)cc2sccc21` (centres undefined), in experiment [1], the cell count amounted to 497. For the same compound, the inhibition was -1% (inactive) in experiment [1], -79% (inactive) in experiment [3], 13.3% (inactive) in experiment [7] and 13.1% (inactive) in experiment [8]. Further, in experiment [2], the inhibition of aggregation was -7.3% (inactive). Moreover, the nuclei count in experiment [2] is 108%; in experiment [3], 107%. Besides, in experiment [4], the fluorescence slope is -0.451 (inactive). Further, the NADPH fluorescence slope in experiment [5] is 9.3e-06 (inactive). For the same compound, in experiment [6], the slope is 0.00457 (inactive).

Regarding `CCCC(=O)Nc1nnc(Sc2ccc(N(C)C)cc2)s1`, in experiment [1], the cell count worked out at 671. Further, the inhibition in experiment [1] is 4.8% (inactive); in experiment [3] it was -15.5% (inactive); in experiment [7], -1.24% (inactive); in experiment [8] it was -10.3% (inactive). Besides, in experiment [2], the inhibition of aggregation was -9.6% (inactive). For the same compound, the nuclei count in experiment [2] is 96.4%; in experiment [3] it was 97.6%. The fluorescence slope in experiment [4] was -0.466 (inactive). Further, the NADPH fluorescence slope in experiment [5] was -2.9e-05 (inactive). In experiment [6], the slope was 0.00582 (inactive).

Regarding `CCOC(=O)C1CCCN(C(=O)c2cn(C)c(=O)c3cc(OC)c(OC)cc23)C1` (centres undefined), the cell count in experiment [1] came to 746. The inhibition in experiment [1] was -16.1% (inactive); in experiment [3], 0.3% (inactive); in experiment [7] it was 6.66% (inactive); in experiment [8], 15.1% (inactive). In experiment [2], the inhibition of aggregation was -3.6% (inactive). In addition, the nuclei count in experiment [2] and in experiment [3] was 110% each time. In addition, the fluorescence slope in experiment [4] is -0.468 (inactive). The NADPH fluorescence slope in experiment [5] is -1e-06 (inactive). Moreover, the slope in experiment [6] is 0.00726 (inactive).

Take `COC(=O)C1CCN(C(=O)NC(C)(C)C)CC1`: the cell count in experiment [1] came to 307. Moreover, the inhibition in experiment [1] is -4.5% (inactive); in experiment [3], -37.4% (inactive); in experiment [7], 5.02% (inactive); in experiment [8], 14.9% (inactive). In addition, the inhibition of aggregation in experiment [2] was 14.5% (inactive). Besides, the figures for the nuclei count in experiment [2] and in experiment [3] were 82.1% and 99.6%, respectively. In addition, in experiment [4], the fluorescence slope is -0.618 (inactive). Besides, in experiment [5], the NADPH fluorescence slope is -4.3e-05 (inactive). Also, the slope in experiment [6] was 0.00637 (inactive).

In the case of `COc1ccc(N(CC(=O)Nc2ccc(F)c(Cl)c2)S(=O)(=O)c2c(C)noc2C)cc1`, the cell count in experiment [1] was found to be 372. In addition, the inhibition in experiment [1] was 2.7% (inactive); in experiment [3] it was -23.6% (inactive); in experiment [7], 16.5% (inactive); in experiment [8] it was 21.7% (inactive). The inhibition of aggregation in experiment [2] was -8.2% (inactive). The nuclei count in experiment [2] turned out to be 99%; in experiment [3] it was 104%. Further, the fluorescence slope in experiment [4] is -0.425 (inactive). In addition, in experiment [5], the NADPH fluorescence slope is 1.3e-05 (inactive). In addition, the slope in experiment [6] is 0.00672 (inactive).

For `c1ccc2c(c1)nc(NCCN1CCOCC1)c1nncn12`, in experiment [1], the cell count was found to be 508. Further, the inhibition in experiment [1] is 3.2% (inactive); in experiment [3] it was -51.1% (inactive); in experiment [7], 12.4% (inactive); in experiment [8] it was 37.9% (inactive). For the same compound, the inhibition of aggregation in experiment [2] was 25.2% (inactive). The nuclei count in experiment [2] was 85.4%; in experiment [3], 99.2%. In experiment [4], the fluorescence slope is -0.587 (inactive). The NADPH fluorescence slope in experiment [5] was -4e-05 (inactive). In addition, the slope in experiment [6] was 0.00643 (inactive).
